Reference: PubChem BioAssay (NCI)
About 83,000 compounds went through this panel and 20% of them were active in at least one assay; those are over-represented in the sample as a whole.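 Single-concentration screen, 48 h exposure, 96-well plates. Endpoint: percent growth. Below 10 = active.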 A number with no mark means an inactive call. Active and inactive are the calls of the source.

System: MDA-MB-231 breast
Experiment: NCI-60 one-dose screen, 48 h (100 = growth as untreated, 0 = no growth, -100 = all killed)
Conditions: 10 µM unless noted

Compound	growth
CC(=O)CCC(=O)OCc1cc(=O)c(O)co1	110%
O=C(c1nc2ccccc2[nH]1)C1C(c2ccc(Cl)cc2)C2CC3CCCC[C@H]3N2[C@@]12C(=O)Nc1cc(Cl)ccc12 (stereo partly drawn)	42.6%
COc1cccc(-c2nc3occn3c2-c2ccnc(NCCNS(=O)(=O)c3cccc4ccccc34)n2)c1	112%
COc1cc(-c2n/c(=C\c3c(O)[nH]c4ccc(Cl)cc34)cc3c2=Nc2ccccc2-3)ccc1F	-7.94% (active)
NNC(=O)c1ccc(-n2nc(-c3ccccc3)c3ccccc32)cc1	63.9%
O=C1Nc2cc(-c3cccc(O)c3)ccc2/C1=C/c1ccc[nH]1	-15.8% (active)
COc1cccc(/C=N/NC(=O)c2cnn3c2NC(c2ccccc2)C3)c1Oc1ccccc1 (stereo not drawn)	90.7%
S=c1cc(S)c2cc(Br)ccc2[nH]1	81.5%
O=C(NCCc1ccccc1)Nc1ccc2cc3ccc(NC(=O)NCCc4ccccc4)cc3nc2c1	-17.5% (active)
CCN(CC)CCCC(C)Nc1cc(O)cc2cccnc12 (stereo not drawn)	69.4%
CCOC(=O)C1=C(C)NC(SCc2cc(=O)oc3ccc(F)cc23)=N[C@@H]1c1cccc2ccccc12	77.7%
COc1ccc(C(=O)c2cc(OC)c(OC)c(OC)c2)cc1O	24.8%
CCCOC(=O)N[C@H]1CCc2c(Cl)c(OC)c(OC)c(OC)c2-c2ccc(SC)c(=O)cc21	-16.7% (active)
Cc1ccc(/C=N/NC(=O)CSc2nc3ccccc3c(=O)n2Cc2ccc(S(N)(=O)=O)cc2)cc1	89.7%
O=C(CCN1CCCC1)Nc1ccc2c(NCCCCc3ccccc3)c3ccccc3nc2c1	-74.9% (active)
CSc1nc2sc3cccc(Cl)c3n2c(=N)c1C#N	90.1%
C#CCNC(=O)c1cccc2c1cc(C)n2-c1nc2c(c(NCc3ccccc3)n1)CCCC2	-69.7% (active)
Cc1ccc(S(=O)(=O)NNC(=O)/C(=C\c2ccc(Cl)cc2)c2nc3ccccc3s2)cc1	95.6%
O=[N+]([O-])CC(c1ccccc1)c1c[nH]c2ccccc12 (stereo not drawn)	46.1%

Compound	growth
Nc1nc(Nc2ccccc2SSc2ccccc2Nc2nc(N)nc(-c3ccc(C(F)(F)F)cc3)n2)nc(-c2ccc(C(F)(F)F)cc2)n1	67.4%
CCCCCC(=O)Oc1ccc(/C(=C(\C)c2ccccc2)c2ccc(OCCN3CCCCC3)cc2)cc1	95%
C/C(=N\Nc1cc(C)nc2ccc(Br)cc12)c1ccc([N+](=O)[O-])cc1	59.4%
COc1cccc(-c2ccc3c(c2)NC(=O)/C3=C\c2ccc[nH]2)c1	53.4%
CCC(=O)Oc1ccc(/C(=C(\C)c2ccccc2)c2ccc(OCCN3CCCCC3)cc2)cc1	91.1%
COc1cc(CC(=O)c2ccc(O)c(OC)c2)ccc1O	88.6%
Brc1ccc2[nH]cc(-c3cncn3CCc3ccccc3)c2c1	65.4%
CCNC(=O)Oc1ccc(/C(=C(\C)c2ccccc2)c2ccc(OCCCN(C)C)cc2)cc1	76.6%
O=C(/C=C/c1ccc(F)cc1)c1ccc(NC(=O)N2CCN(c3cc4c(cc3F)c(=O)c(C(=O)O)cn4C3CC3)CC2)cc1	89.7%
O=S(=O)(NCCNc1nccc(-c2c(-c3cccc(O)c3)nc3occn23)n1)c1ccccc1	66.5%
COc1ccc(C(=O)c2cc(C)c(OC)c(C)c2)c(OC)c1N(C(=O)CCl)C(=O)CCl	-1.61% (active)
O=C(/C=C/c1ccc[nH]1)c1ccc(-n2ccc(C(F)(F)F)n2)c(F)c1	87.1%
COc1ccc(C(=O)C2C(C#N)C(C#N)C3c4ccccc4C=CN23)cc1 (stereo not drawn)	79.2%
c1ccc(-c2cn3c(ccc4ccccc43)n2)cc1	55.8%
CNC(=O)c1cccc(Cn2nc(C)c(NC(=O)c3ccc(COc4ccc(C(F)(F)F)cc4C)cc3)c2C)n1	75.2%
COc1ccc(OC)c(-c2cc(-c3ccc(Cl)cc3)c3c(N)c(C(=O)c4ccc(Cl)cc4)sc3n2)c1	90.4%
CCCOc1ccc(/C=N/Nc2cc(C)nc3ccc(Cl)cc23)cc1	60.1%
O=C(Cc1ccccc1)NNc1nc(Cl)nc(N2CCN(C(c3ccccc3)c3ccccc3)CC2)n1	84.4%
C#CCNC(=O)[C@H](Cc1ccccc1)NC(=O)[C@]12CC[C@@H](C(=C)C)[C@@H]1[C@H]1CC[C@@H]3[C@@]4(C)CCC(=O)C(C)(C)[C@@H]4CC[C@@]3(C)[C@]1(C)CC2	79.1%
